# ± gives the standard deviation.
# Test system: MILI (PIWIL2) piRISC loaded with piRNA #1 (26 nt)
# Assay: pre-steady-state target cleavage rate (min^-1); guide: piRNA #1 5'p-UGAGGUAGUAGGUUGUAUAGUAUCCA; MIWI and MILI are mouse PIWI proteins and EfPiwi is from a freshwater sponge; tags in brackets are library labels; higher = faster piRNA-guided slicing of the target
# Conditions: auxiliary factor: 500 nM mouse GTSF1
# How it was run: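 Three pooled Cleave-'n-Seq trials supplied the data, with k3 capped at 0.0001 min^-1. In each, […] transcribed, DNA-blocked target RNA library and 1 nM active affinity-purified piRISC with one synthetic guide reacted in HEPES–potassium acetate buffer at 33 °C for 0–8 or 0–960 min, with or without 500 nM GTSF1 partner protein. Uncleaved targets were sequenced and normalised to depth and to weakly complementary targets. A burst-and-steady-state fit provided the pre-steady-state cleavage rate.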
# 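Note: 1 nM active piRISC with 0.1 nM target library at 33 °C single turnover.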
row,Sequence,pre-steady-state target cleavage rate
1,GGAGAGGAUACUAUACAACACUACUACCUCA,0.00372 ± 0.0023
2,GGAGACCUUUCUAAACAACCUACUACCUCA,0.0629 ± 0.012
3,GGAGACCUAUGAAUACAUCCUACUACCUCA,0.012 ± 0.0031
4,GGAGACCUAUCUAUACAACGUACUAGCUCA,0.00553 ± 0.0029
5,GGAGACCUAUCUAUACACCUACUACCUCA,0.00467 ± 0.0029
6,GGAGACCUAUGAUUACAACCUACUACCUCG [g2:g17:cont:t1G],0.00649 ± 0.0032
7,GGAGACCUAACUAUCACAACCUACUACCUCA,0.085 ± 0.025
8,GGAGACCUUAGUAUACAUCCUACUACCUCA,0.126 ± 0.018
9,GGAGACGAUACUAUACAUGGUACUACCUCA,0.00601 ± 0.0019
10,GGAGACCUUAGUAUACAACCUACUAGCUCA,0.00944 ± 0.0043
11,GGAGACCUUACAAAACAACCUACUACCUCA,0.00897 ± 0.0036
12,GGAGACCUAUCAAUACAACGUACUACCUCA,0.00874 ± 0.0028
13,GGAGACCUUACUUUACAACCUACUACCACA,0.14 ± 0.018
14,GGAGACCUUACUAUACAACCUAGAACCUCA,0.00842 ± 0.0033
15,GGAGACCUAUGUAAACAACCUUCUACCUCA,0.00363 ± 0.0033
16,GGAGACCUUACUAUACACCUACUACCUCA,0.00774 ± 0.0034
17,GGAGACCUAUGAAUACAACCUACUACUUCA,0.00709 ± 0.0022
18,GGAGACCUAACAAUACAACCUACAACCUCA,0.0691 ± 0.019
19,GGAGACCUUACUAUACAACCUUCUACCACA,0.00842 ± 0.0039
20,GGAGACCUUACUAUUCAACCUAGUACCUCA,0.0486 ± 0.011
21,GGAGACCUAUGAAUACAUCCUUCUACCUCA,0.00365 ± 0.0022
22,GGAGACCUAUGAAUACAAGCUACUACCUGA,0.017 ± 0.0038

row,Sequence,pre-steady-state target cleavage rate
1,GGAGACCUUACUAAACAACCUAGUACCUCA,0.0259 ± 0.0068
2,GGAGACCUAACAAUAGAACCUACUACCUCA,0.0656 ± 0.012
3,GGAGACCUAUGUAUACAUCCUACAACCUCA,0.114 ± 0.014
4,GGAGACCUAUCUAUUCAACCUACUACCUGA,0.0654 ± 0.014
5,GGAGACCAUUGUAUACAACCUACUACCUCA,0.0325 ± 0.0067
6,GGAGAGGAUAGUAUUCAACCUACUACCUCA,0.0731 ± 0.011
7,GGAGACCUAUGUAUACAAGCUUCUACCUCA,0.0107 ± 0.0027
8,GGAGACCUUACUAUACUACCUACUAGCUCA,0.142 ± 0.016
9,GGAGACCUAUCAAUACAAGCUACUACCUCA,0.108 ± 0.013
10,GGAGACCAUAGUAUAGAACCUACUACCUCA,0.105 ± 0.011
11,GGAGAGGAUACUAUACUACCUACAACCUCA,0.102 ± 0.0092
12,GGAGACCUUAGUUUACAACCUACUACCUCA,0.0381 ± 0.012
13,GGAGUGGAUACUAUAGUACCUACUACCUCA,0.161 ± 0.012
14,GGAGACGAUACUAUACAACCUACAUGCUCA,0.0563 ± 0.016
15,GGAGACCUAUGUAUACCAACCUACUACCUCA,0.00297 ± 0.003
16,GGAGUCGAUACUUUACAACCUACUACCUCA,0.185 ± 0.009
17,GGAGACCUAACUAUACAACCUACUACUCA,0.141 ± 0.033
18,GGAGUGGAUUCUAUAGAACCUACUACCUCA,0.179 ± 0.012
19,GGAGACCUAAGUAUACUACCUACUACCUCA,0.0377 ± 0.0069
20,GGAGACCUUACUAUAGUUCCUACUACCUCA,0.113 ± 0.0093
21,GGAGACCUAUGUAUAGAACCUACUACCUCA,0.0559 ± 0.0092
22,GGAGACCUUUCUUUACAACCUACUACCUCA,0.07 ± 0.012

row,Sequence,pre-steady-state target cleavage rate
1,GGAGACCAUACAAUUCAACCUACUACCUCA,0.13 ± 0.013
2,GGAGACCUAACUUUACAAGCUACUACCUCA,0.135 ± 0.025
3,GGAGACCUUACUAUACAACGUACUACCACA,0.0216 ± 0.0046
4,GGAGAGGAUACUAUACAAACUACUACCUCA,0.134 ± 0.013
5,GGAGACCUAUGUAUACUACCUACUACCACA,0.0548 ± 0.008
6,GGAGUGGUUAGUAUACAACCUACUACCUCA,0.105 ± 0.011
7,GGAGACCUAUCUUUACUACCUACUACCUCA,0.0305 ± 0.008
8,GGAGACCUUACUAUACAACCGUACUACCUCA,0.00868 ± 0.0053
9,GGAGACCUAACUAUACAAGCUACUUCCUCA,0.144 ± 0.024
10,GGAGACCUUACUAUUCAACCAACUACCUCA,0.00367 ± 0.0028
11,GGAGACCUAUGAUAUCAAGCUACUACCUCA,0.00559 ± 0.0019
12,GGAGACCUUAGUAUACAACCUAGUACCUCA,0.0225 ± 0.0077
13,GGAGACCUAUGAUAUGAAACUACUACCUCA,< 0.0001
14,GGAGACCAUACUAUAGAUCCUACUACCUCA,0.229 ± 0.026
15,GGAGACCUAUGUAAACAACCUACUACCUGA,0.00535 ± 0.0019
16,GGAGACCUAUGUAUAGAACCUACUACCUGA,0.00583 ± 0.0025
17,GGAGACGAUACUUUAGAACCUACUACCUCA,0.16 ± 0.01
18,GGAGUGGUUACUAUAGAACCUACUACCUCA,0.175 ± 0.014
19,GGAGACCUAUCUAUUCAACCUAGUACCUCA,0.00955 ± 0.0033
20,GGAGACCUAUGAUUACUACCUACUUCCUCA,0.00322 ± 0.0022
21,GGAGUGGAUACUUUACAACCUAGUACCUCA,0.0239 ± 0.0053
22,GGAGACCUAUGUAUACAACCUACCACCUCA,0.0347 ± 0.0083
